# HT1080NT lethal = qHTS for induction of synthetic lethality in tumor cells producing 2HG: qHTS for the HT-1080-NT fibrosarcoma cell line. HT-1080-NT fibrosarcoma viability, CellTiter-Glo ATP luminescence, 48 h. Potency, µM (series often up to 46.1 µM), for the others: at the top dose activity, negative = less viability, most hits filed as cytotoxic. actives 1.6% (n = 360,000). AID 686970, 2013;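 note: NT is the 2HG producing partner of a matched IDH1 knockdown line; potency is the fitted concentration of half-maximal effect; 0% = DMSO-treated cells and -100% = media-only wells without cells; nearly all actives have a fitted effect of over 55% in size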
#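 Viability of the 2HG-overproducing fibrosarcoma line after 48 hours of compound exposure at 37 degrees C was determined by luminescence with CellTiter-Glo, and concentration-effect curves were then fitted and categorized.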
# IL-1B inflam inh = qHTS for Inhibitors of Inflammasome Signaling: IL-1-beta AlphaLISA Primary Screen; THP-1 LPS/ATP IL-1B secretion, AlphaLISA, 16 h; stronger effect = lower value; AID 743279, 2014; activity change, % at 57.5 µM; actives 4.7% (n = 360,000); in the data active = activity change below about -50%; inconclusive = mostly about -30% to -49%
#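 THP-1 cells pretreated 1 hr with compounds (up to 57.5 uM final), then stimulated with LPS (250 ng/mL final) plus ATP (1.25 mM final); secreted IL-1B measured by AlphaLISA after 16 hr, decreased signal indicating inhibition.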
# HT1080 IDH1KD tx = qHTS for induction of synthetic lethality in tumor cells producing 2HG: qHTS for the HT-1080-IDH1KD cell line | Potency, µM (titrated, usually from 46.1 µM), inactives show top-dose activity, negative = toxicity, hits mostly cytotoxic | actives 2% (n = 360,000) | AID 686971, 2013 | HT-1080 IDH1 knockdown viability, ATP luminescence, 48 h;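 note: potency is the fitted concentration of half-maximal effect; 0% = DMSO wells and -100% = cell-free medium wells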
#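 In this qHTS, HT-1080 cells depleted of IDH1 are exposed for 48 h at 37 °C to compound titrations. Toxicity is scored from CellTiter-Glo luminescence, with DMSO as full viability and medium alone as none.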
# TDP1 cell CPT = qHTS for Inhibitors of human tyrosyl-DNA phosphodiesterase 1 (TDP1): qHTS in cells in presence of CPT | chicken DT40 Tdp1-/-;hTDP1 cells + 20 nM CPT, ATP luminescence, 48 h | Potency, µM (doses to about 46.2 µM), inactives show at the top dose activity change, negative = growth inhibition, actives largely listed as inhibitors | actives 12% (n = 420,000) | AID 686979, 2013; note: potency is the fitted concentration of half-maximal effect; nearly all actives have a fitted effect of over 55% in size
#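 Chicken DT40 Tdp1-/- cells stably complemented with human TDP1 were seeded at 400 cells/well in medium containing 20 nM camptothecin, exposed to pin-transferred compounds, and grown at 37 °C for at least 48 hr. Viability was read as ATP luminescence.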
# uPA surface inh = qHTS for Inhibitors of Cell Surface uPA Generation. Potency, µM (highest dose often 38.3 µM), inactives show at the top dose activity change, negative = inhibition, usual class: inhibitors. cell surface uPA generation assay, qHTS. actives 0.31% (n = 330,000); active = well fitted inhibition curve with a large enough effect; inconclusive = small, poorly fitted or top-dose-only effect; inactive = no such curve, though single readings can be large or run the other way; tested in mouse RAW 264.7 cells; note: potency is the fitted concentration of half-maximal effect; nearly all actives have a fitted effect of over 55% in size
# TDP1 cell noCPT = qHTS for Inhibitors of human tyrosyl-DNA phosphodiesterase 1 (TDP1): qHTS in cells in absence of CPT; DT40 Tdp1-/- hTDP1 cells, no CPT, ATP luminescence, 48 h; actives 15% (n = 420,000); Potency, µM (highest dose often 46.2 µM), for inactives: top-dose activity change, negative = growth inhibition, hits mostly inhibitors; note: potency is the fitted concentration of half-maximal effect; nearly all actives have a fitted effect of over 55% in size
#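 Stably hTDP1-transfected Tdp1-null chicken DT40 cells were treated with library compounds minus camptothecin and grown for at least 48 hr at 37 °C, after which cellular ATP was quantified by luminescence.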
# The depositor's hits bear a star; ? = inconclusive; . = no result shown. Sampled rows, rich in hits. Any-hit rate of the full collection: about 19%. Unless noted, calls come from the whole dose curve; as a rule, active = well fitted curve in the direction sought with a large enough effect; inconclusive = small, poorly fitted or top-dose-only effect, or another doubt; inactive = no such curve, though single readings can be large; an effect the other way counts as inactive or inconclusive. Unless noted, % is set by controls: 0 for no effect and ±100 for the full control effect.
SMILES,HT1080NT lethal,IL-1B inflam inh,HT1080 IDH1KD tx,TDP1 cell CPT,uPA surface inh,TDP1 cell noCPT
Cc1nn(Cc2ccc(Cl)cc2Cl)c(C)c1NC(=O)NC12CC3CC(CC(C3)C1)C2,-13.9%,-23.5,18.4µM*,20.6µM*,6.9%,18.4µM*
O=C(Nc1ccc(N2CCN(C(=O)c3ccccc3)CC2)cc1)c1cc2ccccc2o1,-21.2%,-97.0*,?,6.51µM*,5.0%,5.17µM*
Cc1ccc(NC(=S)c2nc3ccccc3s2)cc1,-1.0%,0.5,-1.8%,?,-8.6%,?
CC(C)CN(CC(C)C)C(=O)C1CCCN(S(=O)(=O)c2ccc3c(c2)oc(=O)n3C)C1 (stereo not drawn),.,.,.,-12.6%,.,-19.1%
Cc1ccccc1C1c2[nH]c3ccccc3c2CCN1CCCn1cccn1 (stereo not drawn),0.0%,-20.1,-12.8%,?,1.2%,13µM*
Cn1c(SCC(=O)Nc2ccc3c(c2)n(C)c(=O)n3C)nnc1-c1ccncc1,1.7%,-18.0,3.7%,-2.1%,7.9%,0.8%
O=C(NNC(=O)c1cc(-c2cccnc2)nc2ccccc12)Nc1ccc(Cl)cc1,?,-96.4*,?,?,0.7%,?
CSc1cccc(-c2nnc(NC(=O)c3cccc(N4C(=O)CCC4=O)c3)o2)c1,-2.0%,-8.6,-16.6%,0.2%,-10.5%,-10.8%
CC(C)[C@H](NC(=O)[C@@H]1Cc2ccccc2CN1C(=O)OC(C)(C)C)C(=O)NCc1ccco1,-4.0%,12.4,-10.3%,-3.5%,19.3%,?
NC(=O)CCC(NC(=O)OCc1ccccc1)C(=O)OCC(=O)c1ccccc1 (stereo not drawn),1.4%,2.5,9.3%,-21.9%,.,-18.6%
O=C(NCCCN1CCOCC1)c1cc2c(=O)[nH]c3ccccc3c2s1,-0.1%,-50.5*,0.5%,?,-2.8%,?
COc1ccc(Nc2c3ccccc3nc3ccccc23)cc1,9.2µM*,-98.0*,11.6µM*,?,-12.8%,?
Cc1ccc(NC(=O)Cc2nnc(SCC(=O)c3ccc(Br)cc3)n2C)cc1,?,29.7,11.2µM*,?,.,?
S=C(NCCc1ccccc1)Nc1ccccn1,3.0%,0.0,-1.3%,6.51µM*,-3.3%,18.4µM*
Cc1ccccc1Cn1cnc2c(cnn2C(C)(C)C)c1=O,-0.3%,-22.3,-8.7%,?,-6.6%,?
COc1ccc(C)c2sc(N(Cc3cccnc3)C(=O)C3CCCCC3)nc12,.,.,.,18.4µM*,.,14.6µM*
O=C(C1CCCN(S(=O)(=O)c2cccc3nonc23)C1)N1CCN(c2ccccc2Cl)CC1 (stereo not drawn),-0.5%,-50.5*,-22.0%,23.1µM*,-7.5%,16.4µM*
COc1cccc(-c2cnc3c(NC=O)cc(-c4cc(OC)c(OC)c(OC)c4)cn23)c1,?,22.1,16.4µM*,?,.,?
CC1c2cc3c(cc2CCN1C(=O)c1ccc(Br)cc1)OCCCO3 (stereo not drawn),?,-7.0,?,16.4µM*,-9.6%,7.31µM*
COc1ccc(Cc2nc(-c3ccc(NC(=O)c4cccnc4)cc3)no2)cc1,?,?,?,5.8µM*,-7.3%,6.51µM*
CCCCS/C(N)=N/N=C/c1ccccc1O,-4.2%,-29.2,-0.3%,?,1.1%,?
COc1cccc(-c2nc(CS(=O)(=O)CC(=O)NCc3ccc(C)cc3)c(C)o2)c1,.,.,.,23.1µM*,.,?
CC(=O)N1c2ccc(S(=O)(=O)NCCC(=O)Nc3ccc(C)c(Cl)c3)cc2CC1C (stereo not drawn),-1.8%,88.4,-4.5%,14.6µM*,-7.0%,13µM*
CC(=O)c1cccc(NS(=O)(=O)c2c(C(=O)N3CCOCC3)c(C)n(C)c2C)c1,8.7%,1.2,24.6%,-5.3%,3.4%,24.0%
Cc1nc(N2CCCC2)c2c(C(=O)N3CCN(c4ccccc4)CC3)c(C)oc2n1,.,.,.,-6.6%,.,-9.8%
SMILES,HT1080NT lethal,IL-1B inflam inh,HT1080 IDH1KD tx,TDP1 cell CPT,uPA surface inh,TDP1 cell noCPT
COC(=O)c1ccc(COC(=O)CNC(=O)c2ccc(OC)cc2)cc1,-0.3%,1.1,2.9%,0.0%,11.9%,-5.5%
COc1ccc(C(=O)N/N=C/c2ccc(OC)c(CSc3ccccn3)c2)cc1,-0.8%,?,-5.5%,-5.1%,14.9%,-18.6%
CC1(C)CCC/C(=C\c2ccccc2)C1=O,7.1%,-6.0,8.6%,-20.3%,-9.1%,-3.5%
O=C(OCC(=O)C12CC3CC(CC(C3)C1)C2)c1ccccc1O,-0.9%,1.0,9.9%,?,4.0%,?
COc1cccc(NC(=O)C2CCCN(S(=O)(=O)c3cccc4nonc34)C2)c1 (stereo not drawn),-17.7%,18.1,-2.9%,-18.9%,-2.5%,-21.7%
O=C(NCCN1CCOCC1)c1ccccc1N1C(=O)[C@@H]2Cc3c([nH]c4ccccc34)C(c3ccc(F)cc3)N2C1=O (stereo partly drawn),2.4%,8.2,-3.1%,14.6µM*,-21.9%,?
CC(=O)Nc1cccc(-c2csc(N)n2)c1,1.9%,-3.8,6.7%,2.9%,-1.9%,0.3%
CSCCNC(=O)Nc1c(-c2c(Cl)cccc2Cl)noc1C,6.3%,0.0,16.0%,6.6%,15.1%,-1.9%
Cc1cc(C)cc(NC(=S)Nc2ccc(Cl)c(Cl)c2)c1,?,-23.6,?,?,-1.5%,20.6µM*
COC(=O)[C@]12CCCCC=C1N(CCC1=CCCCC1)C(=O)[C@H](CC(=O)NCc1cccc3ccccc13)C2,?,-9.2,16.4µM*,?,.,?
CC1CCC(C(=O)NC(C(=O)OCC(=O)c2ccc(Br)cc2)C(C)C)CC1 (stereo not drawn),.,.,.,?,.,20.6µM*
Cc1cccc(C(=O)NNC2=C(C(=O)C(F)(F)F)CCC2)c1O,20.6µM*,97.0,20.6µM*,6.51µM*,4.4%,13µM*
CN(CC(=O)Nc1ccc(Cl)cc1)C(=O)Cc1c(F)cccc1Cl,5.5%,2.0,-10.7%,12.6%,-2.3%,6.1%
C=CCc1cccc2cc(C(=O)N3CCN(C(=O)c4ccccc4)CC3)c(=O)oc12,-14.0%,-7.3,3.9%,-2.5%,-8.4%,-27.1%

# Assay outcomes deposited in PubChem BioAssay by National Center for Advancing Translational Sciences (NCATS).
